An excerpt weighted towards active compounds, which were near 3.7% of everything screened.
BRCA1 expr act = increases BRCA1 expression; AID 624202; Potency, µM (highest dose often 46.1 µM), for the others: top-dose activation, most hits filed as activators; MCF7-BRCA1-FFLuc reporter, luminescence, 48 h; response scale: scaled: vehicle 0%, 10 µM genistein 100%; 1.1% of 380,000 active; further: potency means the concentration at half of the fitted maximal effect; nearly all actives have a fitted effect of over 80% in size
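Reporter cells (MCF7, BRCA1 promoter-firefly luciferase) received library compounds across a concentration series for 48 h. End-point luminescence was measured and concentration-effect curves derived after normalization.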
PTHR1 ag = activates the human parathyroid hormone receptor PTHR1; HEK293 GP2 PTHR1 cells, GloSensor cAMP luminescence, 1 h; 0.075% of 410,000 active; Potency, µM (highest dose often 115 µM), without a hit: at the top dose activation, actives largely listed as activators; Q03431; further: potency means the concentration at half of the fitted maximal effect; nearly all actives have a fitted effect of over 55% in size
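HEK-293-derived GP2 cells expressing PTHR1 and a GloSensor cAMP reporter, 3,000/well, plated overnight, given luciferin plus IBMX (each 0.5 mM as added) for 1 h at 37 °C, then compound for 1 h at 37 °C. Luminescence was read after 15 min at room temperature.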
D3 antag = blocks the human D3 dopamine receptor | D3R cells, DiscoveRx beta-arrestin luminescence, antagonist mode; stronger effect = lower value | max response, negative = inhibition, % | 2.5% of 360,000 active | AID 652054; in the data active means max response below about -50%; inconclusive means no clear call, values can overlap the other calls; further: on the % scale 0 is the no-effect control and ±100 the full control effect
Target sequence (P35462 whole entry, looked up): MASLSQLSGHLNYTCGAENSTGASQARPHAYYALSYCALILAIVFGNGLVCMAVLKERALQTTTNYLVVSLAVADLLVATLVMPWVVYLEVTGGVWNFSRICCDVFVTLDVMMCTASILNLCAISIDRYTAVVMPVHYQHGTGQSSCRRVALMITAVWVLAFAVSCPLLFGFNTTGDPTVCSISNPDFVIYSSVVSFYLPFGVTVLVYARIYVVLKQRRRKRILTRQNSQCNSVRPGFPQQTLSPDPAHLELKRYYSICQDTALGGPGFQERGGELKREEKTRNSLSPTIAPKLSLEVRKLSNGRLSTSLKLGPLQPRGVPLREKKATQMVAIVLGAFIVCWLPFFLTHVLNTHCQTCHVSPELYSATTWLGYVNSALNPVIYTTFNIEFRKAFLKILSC
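Cells expressing the human receptor were seeded at 1500 cells/well, incubated overnight at 37 degrees C in 5% CO2, then exposed to library compounds with dopamine controls for 90 minutes at 37 degrees C before luminescent detection.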
D3 ag = agonists of human D3 dopamine receptor; P35462; D3R DiscoveRx beta-arrestin cells, luminescence, 90 min; max activation, %; 0.58% of 410,000 active; AID 652048; in the data active means max activation above about 30%; further: 0% is about no effect
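Agonist mode: compounds and dopamine controls were applied to plated cells for 90 min at 37 degrees C after an overnight attachment at 1500 cells/well. Luminescent read-out followed 30 - 60 minutes at room temperature with DiscoveRx detection reagent.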
RGS4 inhibitor = blocks human RGS4-accelerated GTP hydrolysis; Transcreener GDP fluorescence polarization, RGS4-accelerated GTP hydrolysis; Potency, µM (titrated, usually from 114 µM), for the others: top-dose activity change, negative = inhibition, actives largely listed as inhibitors; AID 504845; 0.039% of 390,000 active; further: potency means the concentration at half of the fitted maximal effect; on the % scale 0 is the no-effect control and ±100 the full control effect; nearly all actives have a fitted effect of over 75% in size
Target sequence (P49798 whole entry, looked up): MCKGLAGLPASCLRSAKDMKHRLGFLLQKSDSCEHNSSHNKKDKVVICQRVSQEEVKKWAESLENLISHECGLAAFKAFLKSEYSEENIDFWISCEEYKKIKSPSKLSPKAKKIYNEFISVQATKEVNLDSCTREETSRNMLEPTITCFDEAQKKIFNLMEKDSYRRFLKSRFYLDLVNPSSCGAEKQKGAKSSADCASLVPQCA
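MLSMR compounds (23 nl, pin-transferred) preincubated 10 min at room temperature with a 500nM (2x) first reagent, then RGS4 at 900nM (2x) plus Transcreener GDP mix added; fluorescence polarization (620/688 nm) read before and after 90 min at 30 °C.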
B2AR arrestin = beta2AR (human) beta-arrestin recruitment activity | P07550 | beta-arrestin recruitment to beta2AR, cell-based reporter | Potency, µM (doses to about 46.1 µM), for inactives: top-dose activation, hits mostly activators | 0.02% of 330,000 active;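 further: potency means the concentration at half of the fitted maximal effect; 0% = DMSO controls and full agonism = EC100 isoproterenol or metaproterenol; nearly all actives have a fitted effect of over 65% in size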
Starred values were filed as active, the others as inactive; i = inactive; ? = inconclusive; nt = not tested or not shown; [ ] = remark or other dose. Unless noted, the call rests on the fitted dose curve; in most records, active means well fitted curve in the direction sought with a large enough effect; inconclusive means small, poorly fitted or top-dose-only effect, or another doubt; inactive means no such curve, though single readings can be large; an effect the other way counts as inactive or inconclusive.

SMILES	BRCA1 expr act	PTHR1 ag	D3 antag	D3 ag	RGS4 inhibitor	B2AR arrestin
CN(C(=O)c1cc(COc2c(F)cccc2F)on1)C1CCOC1 (stereo not drawn)	74%	i	-1	1	33%	0%
CC(C)(C)CNC(CO)C12CC3CC(CC(C3)C1)C2 (stereo not drawn)	-6%	i	-54*	-3	-9%	0%
Cc1cccnc1C(c1ccc(F)cc1)N(C)C(=O)C1CCN(CCOc2ccc(Cl)cc2Cl)CC1 (stereo not drawn)	-21%	-21%	-74*	-3	nt	nt
Cc1ccc2c(CN3CCC(C)CC3)cc(=O)oc2c1	3.2µM*	-18%	-61*	-34	22%	0%
CC(C)(C)OC(=O)CNC(=O)c1[nH]cnc1C(=O)NCCCCCNC(=O)OC(C)(C)C	-42%	-53%	74	55*	10%	-1%
Cc1cccc(N2CCN(Cc3ccc(Br)o3)CC2)c1C	9%	i	-56*	-26	-2%	0%
CC1=C/C(=N\OS(=O)(=O)c2ccccc2)C(C(C)C)=CC1=O	-71%	-19%	-15	-4	?	?
CN1CCN(CCC(=O)Nc2ccc(OCc3ccccc3)cc2)CC1	11µM*	-8%	20	-2	12%	0%
CC1CCN(CC(O)COCCOc2ccc(Br)cc2)CC1 (stereo not drawn)	45%	-10%	21	-3	-17%	0%
O=c1[nH]c(=S)[nH]c2c1[C@H](C1CC1)O[C@H](CCc1ccccc1)C2	-10%	-3%	-84*	-13	nt	nt
CCS(=O)(=O)N1Cc2cc(C(=O)NCC3CC3)nc(-c3cccc(-c4cccnc4)c3)c2[C@@H]1CCO	-46%	4%	-1	0	nt	nt
OC[C@@H]1[C@@H](c2ccccc2)C(c2ccc(F)cc2)=NN1c1ccccc1	-19%	-58%	72	38*	-25%	0%
Cc1ccccc1OCCNC(=S)Nc1ccccc1	10%	-48%[57.5 µM]	0	-8	-11%	0%
CCOC(=O)/C=C/[C@H]1Cc2ccccc2CO1	4%	-7%	1	-11	8%	0%
Cc1ccc(S(=O)(=O)CC(=O)Nc2nccs2)cc1	-6%	i	8	3	12%	0%
CCOC(=O)c1cnc(Nc2nc3ccccc3o2)nc1CSc1ncccn1	?	i	-22	9	?	nt
O=C(O)c1cc(=O)cc(C(=O)O)[nH]1	0%	8%[57.5 µM]	-82*	-17	4%[56.9 µM]	0%
COc1ccc(N2CCN(Cc3cc4c(cc3O)CCC4)CC2)cc1	-50%	i	-87*	-5	-7%	0%
Cc1ccc(C)c(S(=O)(=O)N2CCN(C(=O)[C@H](Cc3ccccc3)NC(=O)c3ccco3)CC2)c1	-33%	i	-15	-6	2%	0%
COc1ccc(CCNC(=O)c2c(O)c3c([nH]c2=O)CCCC3)cc1	27%	i	-126*	2	-1%	3%
COc1ccc(CNC(=O)[C@@H](Cc2ccccc2)NC(=O)CC[C@H]2O[C@@H](n3ccc(=O)[nH]c3=O)[C@H](O)[C@@H]2O)cc1	14%	-11%	-22	-8	nt	nt
CC(=O)c1ccc(NC(=O)Cn2c(=O)nc(-c3ccccc3)c3cc(Cl)ccc32)cc1	nt	?	nt	-4	1%	nt
COc1cccc(OC)c1OCCNCCO	-9%	i	-12	-3	32%	-2%
Cc1ccc(S(=O)(=O)/N=C2\C=C(Nc3cccc(C(=O)O)c3)C(=O)c3ccccc32)cc1	59%	-42%	?	-24	-8%	0%
CC(C)(C)C1CCC(=O)N(CCSc2ccccc2)CC1 (stereo not drawn)	3.5µM*	-26%	?	-16	18%	-1%
SMILES	BRCA1 expr act	PTHR1 ag	D3 antag	D3 ag	RGS4 inhibitor	B2AR arrestin
CCOC(=O)c1cnc(SC)nc1N	18%	i	12	-2	-13%	0%
CN(C(=O)CSc1cn(CC(=O)N2CCCCCC2)c2ccccc12)c1ccccc1	nt	i	nt	-27	6%	nt
CCCCOc1ccc(C(=O)NCCN2CCC(n3c(=O)[nH]c4ccccc43)CC2)cc1	-17%	-41%	-60*	-11	nt	nt
CCOc1cccc(C(=O)Nc2cccc(-c3nnc(-c4ccc(C)cc4)o3)c2)c1	-31%	i	-25	6	11%	0%
COc1cccc(OCC(O)CN2CCc3ccccc3C2)c1 (stereo not drawn)	2%	i	-91*	-14	-14%	0%
CN(Cc1cnccn1)Cc1ccccc1OCC(O)CN1CCc2ccccc2C1 (stereo not drawn)	-21%	i	-83*	-20	-20%	0%
O=c1oc2ccccc2c(Cl)c1CN1CCCCC1	-43%	-53%	-76*	-21	-14%	-1%
NC(=O)NNc1ncc(C(F)(F)F)cc1Cl	-25%	i	5	2	-9%	0%
CC(C)(C)c1cc(Cl)ccc1OCCOCCN1CCCC1	-31%	-9%	-30	-29	-5%	0%
O=c1cc(-c2ccsc2)oc2ccc(-c3ccc4cc[nH]c4c3)cc12	5.6µM*	-19%	20	3	?	0%
COc1ccc(CNc2nc3ccccc3n2CCN2CCCCC2)cc1	-20%	-26%	-64*	-20	-16%	0%
CC(C)c1ccc(NC(=S)Nc2ccc3cn[nH]c3c2)cc1	?	-10%	8	3	-31%	14%
O=C1c2cccc3c([N+](=O)[O-])ccc(c23)C(=O)N1c1ccccn1	-82%	-13%[57.5 µM]	-100*	-10	5%[11.4 µM]	?
N#C/C(=C\c1ccc(N2CCOCC2)o1)C(=O)NCC1CCCO1 (stereo not drawn)	34%	-3%	-82*	-1	-52%	0%
COc1ccc(C)cc1NC(=O)CN1CCN(c2ccccc2F)CC1	-29%	-7%	-70*	-9	?	0%
O=C(CCC(=O)Nc1cc(C(F)(F)F)ccc1Cl)N/N=C\c1cc([N+](=O)[O-])ccc1O	-73%	i	-70*	-23	15%	0%
O=C(NC(c1ccc(Cl)cc1)c1cnccn1)C1CCN(Cc2ccccc2)CC1 (stereo not drawn)	4%	-6%	19	-15	nt	nt
CCC(=O)N1CCc2cc(Br)cc(S(=O)(=O)N3CCC(C(=O)Nc4cccc(C)c4)CC3)c21	nt	i	nt	1	16%	nt
COc1ccc(N2CC(O)(c3ccc(OC(F)F)cc3)[N+]3=C2CCCC3)cc1 (stereo not drawn)	-28%	i	-50*	-14	23%	0%
CNC(=O)c1cc(Oc2ccc(NC(=O)Nc3ccc(Cl)c(C(F)(F)F)c3)cc2)ccn1	-70%	-40%	-58*	0	-1%	0%
Cc1onc(-c2c(F)cccc2Cl)c1C(=O)OCC(=O)N(C)c1ccccc1	-10%	-15%	1	-4	nt	nt
Cn1c(=O)c2cc(NC(=O)OCCF)ccc2n1Cc1cccc(C(F)(F)F)c1	-12%	-30%	0	-7	nt	nt
O=C(C1CCN(S(=O)(=O)c2cc(Cl)ccc2Cl)CC1)N1CCOCC1	-13%	-17%	-22	-6	17%	-1%
O=C(NCCc1ccccc1)c1cnc2n(c1=O)CCS2	7.1µM*	i	-19	-3	12%	0%
